# Source: PubChem BioAssay AID430 (Sanford-Burnham Center for Chemical Genomics, 2006)
# Among all 63,000 compounds or so, about 1,100 (1.7%) were called active. No stated cut-off is given here; in the data, active means cytotoxicity above about 50%; inactive means the rest. For the sample, actives were picked, then their nearest neighbours and some compounds at random. Results with a measured potency or affinity are listed apart.
# Test: HPDE-C7 pancreatic duct cell viability loss – fluorescence, HTS (AID 430);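 further: cells exposed to compound for 48 hours before viability readout; 0% = vehicle and 100% = reference cytotoxic drug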
# Conditions: HPDE-C7 pancreatic duct cells viability, at 10 µM, hits give high values
row,SMILES,cytotoxicity
1,COCCCNC(=O)c1c(N)n(/N=C/c2ccccn2)c2nc3ccccc3nc12,22% (inactive)
2,CC(=O)c1ncnn1CC(=O)c1ccc(Cl)cc1Cl,13.6% (inactive)
3,O=C(NC1CCCCC1)NC1CCN(S(=O)(=O)c2ccc3c(c2)OCCO3)CC1,-1.5% (inactive)
4,COc1ccc(NC(=O)CSC2=C(C#N)C(c3ccco3)C3=C(CCCC3=O)N2)c(OC)c1 (stereo unspecified),-2.1% (inactive)
5,Cc1ccc(NCc2nnc(SCC(=O)Nc3cccc(O)c3)n2CC2CCCO2)c(C)c1 (stereo unspecified),8.8% (inactive)
6,O=C1CC(c2cccc(Cl)c2)Cc2nc(N3CCOCC3)ncc21 (stereo unspecified),-14.6% (inactive)
7,Cc1cc(C)c2c(CC(=O)NCc3ccco3)coc2c1,4.1% (inactive)
8,CCOC(=O)c1ccc2ncc(C(=O)OCC)c(NCCCN3CCOCC3)c2c1,3% (inactive)
9,Cc1ccc(S(=O)(=O)Nc2ccc3c(c2)nc2n3CCN(Cc3ccccc3)C2)cc1,10.2% (inactive)
10,O=C(Nc1cc(C(F)(F)F)ccc1N1CCOCC1)c1ccco1,1.1% (inactive)
11,O=C(COc1ccccc1)N(Cc1ccco1)C1CCS(=O)(=O)C1 (stereo unspecified),-19.1% (inactive)
12,COc1ccc(CCN(Cc2nc3ccccc3c(=O)[nH]2)C(=O)c2ccco2)cc1OC,-3% (inactive)
13,COc1cc(C2=NOC(C(=O)NCc3ccc(F)cc3)C2)cc(OC)c1OC (stereo unspecified),63.4% (active)
14,CCCC(=O)N1CCN(c2ccc(C(=O)c3ccc(OC)c(Br)c3)cc2F)CC1,58.1% (active)
15,CCOC(=O)C1=C(C)NC(C)=C(C(=O)OCC)C1c1ccc(OC)cc1,11.1% (inactive)
16,Cc1ccccc1-n1nc2c(c1NC(=O)COc1ccc(Cl)cc1)CS(=O)C2 (stereo unspecified),10% (inactive)
17,CCN(CC)C(=O)CSc1nnc(-c2cnccn2)n1-c1ccccc1,-10.7% (inactive)
18,COc1ccc(-c2noc(COc3ccc(C)c(C)c3)n2)cc1OC,3.4% (inactive)
19,Cc1ccc2c(CC(=O)NCc3ccco3)coc2c1C,64.7% (active)
20,CCOC(=O)c1ccccc1NC(=O)c1ccccc1SC,25.3% (inactive)
21,Cc1cc(C)n(C(=O)CNC(=O)COc2ccccc2)n1,-2.7% (inactive)
22,O=C(Nc1nc(-c2cccs2)cs1)c1ccc(S(=O)(=O)N2CCCC2)cc1,6.2% (inactive)

row,SMILES,cytotoxicity
1,COc1cc(C2CC(=O)c3cnc(N4CCN(Cc5ccccc5)CC4)nc3C2)cc(OC)c1OC (stereo unspecified),46% (inactive)
2,CCOC(=O)c1sc(NC(=O)c2ccco2)nc1C,-1.4% (inactive)
3,CCCC(=O)Nc1sc2c(c1C#N)CCCC2,2.6% (inactive)
4,C=CCNc1nc(-c2sc(NC(C)=O)nc2C)cs1,11.6% (inactive)
5,COC(=O)C(C)NC(=O)C1CCCN1S(=O)(=O)c1cc(C)c(Cl)cc1C (stereo unspecified),7.8% (inactive)
6,Cc1ccc(S(=O)(=O)Nc2cccc(-c3cn4ccsc4n3)c2)cc1,52.4% (active)
7,COc1ccc(N2CCN(c3oc(COc4ccccc4)nc3C#N)CC2)cc1,-8.8% (inactive)
8,COc1cccc(C2=Nn3c(nnc3-c3ccccc3O)SC2)c1,-36.1% (inactive)
9,O=S(=O)(c1cccc(Cl)c1Cl)N1CCCCC1,-8.6% (inactive)
10,O=c1[nH]c2ccccc2n1CCCN1CCN(C(c2ccccc2)c2ccccc2)CC1,-7.2% (inactive)
11,CC(=O)Nc1nc(C)nc(-c2ccccc2)c1C(C)=O,-1.8% (inactive)
12,O=c1[nH]cnc2c1oc1ccccc12,1.3% (inactive)
13,O=C(Cn1cccc1)Nc1ccc(OC(F)(F)F)cc1,-1.8% (inactive)
14,O=C(Oc1ccc2c(c1)OCO2)c1cc2c(s1)CCC2,56.8% (active)
15,COC(=O)c1ccc(C)c(NS(=O)(=O)c2ccc3c(c2)OCCO3)c1,62.8% (active)
16,CCOCc1nnc(NC(=O)CSCc2ccccc2)s1,-3.4% (inactive)
17,O=C(Nc1ccc2c(c1)OCO2)C(c1ccccc1)N1CCCCC1 (stereo unspecified),-14% (inactive)
18,Cc1ccc(/C(O)=C2\C(=O)C(=O)N(c3cc(C)on3)C2c2cccc(Br)c2)cc1 (stereo unspecified),49.9% (inactive)
19,COc1cccc(N2CCN(Cc3nc4ccccc4c(=O)[nH]3)CC2)c1,-2.6% (inactive)
20,CC(=O)c1cc2c(cc1NC(=O)c1cnc(C)cn1)OCO2,13.3% (inactive)
21,O=C1c2ccccc2-c2onc3ccc(NCc4ccco4)c1c23,62.1% (active)
22,O=S(=O)(c1cccc(-c2nnc(SCc3ccc(Cl)cc3)o2)c1)N1CCCCC1,-2.9% (inactive)

row,SMILES,cytotoxicity
1,CCC(c1nnnn1Cc1cccs1)N1CCN(c2nc3ccccc3s2)CC1 (stereo unspecified),-1.9% (inactive)
2,CCSc1nc(C)c(CC)c(C)c1C(N)=O,1.9% (inactive)
3,O=C(CSc1nnnn1-c1ccccc1)CSc1nnnn1-c1ccccc1,-2.1% (inactive)
4,CCCn1c(=O)c(C(=O)Nc2nnc(CC)s2)c(O)c2ccccc21,51.2% (active)
5,COc1cccc(N2CCN(C(=O)CCn3c(=S)[nH]c4cc5c(cc4c3=O)OCO5)CC2)c1,-14.3% (inactive)
6,COc1ccc(-c2nnc3sc(-c4cccs4)nn23)cc1OC,20.2% (inactive)
7,COc1ccc(OC)c(NC(=O)c2cc3n(n2)C(C(F)(F)F)CC(c2ccc4c(c2)OCO4)N3)c1 (stereo unspecified),44.5% (inactive)
8,CCC(=O)N1CCN(c2ccc(NC(=O)c3ccc4c(c3)OCO4)cc2)CC1,-5.7% (inactive)
9,O=C(Cn1cnc2ccccc2c1=O)NCc1ccco1,-1% (inactive)
10,CCOC(=O)N1CCC(NC(=O)Cn2cc3c(n2)CCC(C)C3)CC1 (stereo unspecified),6.2% (inactive)
11,COc1ccc(OC)c(C2CC(=O)c3c([nH]c(C(=O)OC(C)C)c3C)C2)c1 (stereo unspecified),65.9% (active)
12,N#C/C(C(=O)Oc1ccccc1)=C1\C=CC=CN1,1.2% (inactive)
13,CC(C)(C)c1cc(C(=S)N2CCN(CCO)CC2)cc(C(C)(C)C)c1O,-4.1% (inactive)
14,Nc1c(S(=O)(=O)c2cccs2)c2nc3ccccc3nc2n1/N=C/c1cccc(O)c1,64.6% (active)
15,c1csc(-c2csc(-c3cccs3)n2)c1,-4.7% (inactive)
16,COc1cc2nc(SCC(=O)NCCc3ccccc3)n(Cc3ccco3)c(=O)c2cc1OC,-3.3% (inactive)
17,O=C(CN1CCN(Cc2ccccc2)CC1)Nc1ccc(Cl)cn1,3.5% (inactive)
18,COc1ccc(-c2nnc(-c3cccs3)o2)cc1OC,-10.3% (inactive)
19,CC(=O)OC[C@H]1O[C@@H](n2ncc(=O)[nH]c2=O)[C@H](OC(C)=O)[C@@H]1OC(C)=O,56.2% (active)
20,CCOc1ccc(-c2n[nH]c(C)c2Oc2ccccc2OC)c(O)c1,-2.5% (inactive)
21,O=C(Nc1cc(C(F)(F)F)ccc1Cl)C1CCN(c2nnc(-n3cccc3)s2)CC1,-14.7% (inactive)
22,O=C1c2ccccc2C(=O)N1CC#CCN1CCN(C2CCCCC2)CC1,2.6% (inactive)
